Hits are enriched below; roughly 0.84% of the tested compounds scored in any of these assays.
SRC3 TRFRET art: TR-FRET artefact, counter-screen to PPARgamma/SRC-3 agonist assay; PPARgamma/SRC-3 format; active compounds read high; TR-FRET ratio at 8 µM; 99,000 tested, 0.39% active; AID 1048
PPARg SRC-1 ag: PPARgamma-driven SRC-1 recruitment agonism. P37231. PPARgamma-SRC-1 coactivator recruitment biochemical assay. 200,000 tested, 0.41% active. activation, % at 8 µM; in the data active means activation above about 19%;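 further: 0% = DMSO and 100% = reference agonist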
PPARg SRC-3 ag: PPARgamma-driven SRC-3 recruitment agonism | biochemical PPARgamma/SRC-3 coactivator recruitment assay | activation, % at 8 µM | 200,000 tested, 0.26% active | AID 731; in the data active means activation above about 23%;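 further: 0% = DMSO and 100% = reference agonist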
SRC2 TRFRET art: TR-FRET artefact, counter-screen to PPARgamma/SRC-2 agonist assay. active compounds read high. 200,000 tested, 0.4% active. TR-FRET ratio at 8 µM
PPARg SRC-2 ag: PPARgamma-driven SRC-2 recruitment agonism | activation, % at 8 µM | AID 1032 | 200,000 tested, 0.34% active | P37231 | PPARgamma LBD-SRC-2 recruitment, biochemical; in the data active means activation above about 22%;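 further: 0% = vehicle and 100% = reference agonist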
SRC1 TRFRET art: TR-FRET artefact, counter-screen to PPARgamma/SRC-1 agonist assay; TR-FRET detection artefact counter-screen, emission ratio; active compounds read high; TR-FRET ratio at 8 µM; 99,000 tested, 0.34% active; in the data active means TR-FRET ratio above about 2300
PPARg SRC2 conf: confirmation of agonists of SRC-2 recruitment by human PPARgamma. AID 1297. biochemical SRC-2 recruitment by PPARgamma. 790 tested, 52% active. shares compounds with PPARg SRC-3 ag. activation, % at 8 µM; in the data active means activation above about 22%;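 further: 0% = vehicle alone and 100% = reference agonist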
PPARg SRC1 ag: human PPARgamma SRC-1 recruitment agonism, confirmation; AID 1300; 790 tested, 43% active; PPARgamma–SRC-1 coactivator recruitment biochemical assay; activation, % at 8 µM; shares compounds with PPARg SRC-3 ag; in the data active means activation above about 20%;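 further: 0% = vehicle wells and 100% = reference agonist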
PPARg SRC3 ag: human PPARgamma SRC-3 recruitment agonism, confirmation; biochemical PPARgamma-SRC-3 coactivator recruitment, agonist mode; shares compounds with PPARg SRC-3 ag; AID 1301; activation, % at 8 µM; 790 tested, 29% active; in the data active means activation above about 24%;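 further: 0% = vehicle wells and 100% = reference agonist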
* hit, by the source's call; . = no result given. Unless noted, no stated cut-off is given here; in the data, active means TR-FRET ratio above about 2000; inactive means the rest.

SMILES	SRC3 TRFRET art	PPARg SRC-1 ag	PPARg SRC-3 ag	SRC2 TRFRET art	PPARg SRC-2 ag	SRC1 TRFRET art	PPARg SRC2 conf	PPARg SRC1 ag	PPARg SRC3 ag
Cc1ccc2nsnc2c1NS(=O)(=O)c1c(C)ccc2nsnc12	.	4	12	1392	-3	.	.	.	.
COc1cccc(NC(=O)NC2CCCc3ccccc32)c1 (configuration not stated)	1601	-8	-1	1355	-6	1664	.	.	.
CCn1c(=O)cc(SCC(=O)Nc2ccc3c(c2)OCO3)c2ccccc21	.	24*	32*	2330*	47*	.	44*	32*	29*
O=C(CSc1ncnc2c1oc1ccccc12)Nc1ccccc1F	.	33*	27*	1545	13	.	37*	29*	24
CCSc1nnc(-c2ccccc2SC)o1	1975	20*	11	2020*	19	2385*	27*	20*	18
CCOc1ccc(S(=O)(=O)Nc2ccccc2C(=O)NCc2ccco2)cc1	.	9	10	1630	5	.	.	.	.
Cc1cc2cc(CNC(=O)C3CC3)ccc2n1C	.	-4	-6	1455	-1	.	.	.	.
COc1ccc(OC)c(C2C(C(=O)c3cc4ccccc4o3)=C(O)C(=O)N2c2cc(C)on2)c1 (configuration not stated)	.	19*	15	2296*	22*	.	28*	21*	17
Cc1cc(NC(=NC2CC2)c2ccccc2F)n(-c2ccccc2)n1	1769	7	1	1591	3	1857	.	.	.
c1ccc(Sc2ncnc3c2oc2ccccc23)nc1	.	2	7	1640	15	.	.	.	.
COc1ccc(OC)c(C2C(C(=O)c3cccs3)=C(O)C(=O)N2c2cc(C)on2)c1 (configuration not stated)	.	-6	-2	1544	2	.	.	.	.
Cc1ccc(SCCOCCN2CCc3ccccc3C2)cc1	1666	15	1	1514	-2	1761	.	.	.
CC1N(C)c2cccc3cccc(c23)N1C	.	13	11	1457	25*	.	24*	17	13
S=C(NCc1ccc2c(c1)OCO2)Nc1ccc2nsnc2c1	3652*	61*	56*	2840*	91*	3812*	23*	28*	14
O=C(CNS(=O)(=O)c1ccc2ccccc2c1)OCC(=O)c1ccc(Br)s1	.	33*	69*	2540*	61*	.	55*	35*	38*
COC(=O)c1[nH]c2cc(OC)ccc2c1N	.	11	28*	1621	14	.	17	7	10
CN(Cc1ccccc1)C(=O)CSc1cc(=O)n(C)c2ccccc12	2514*	46*	31*	2656*	17	3203*	32*	22*	24*
S=c1[nH]nc(-c2cccc(Br)c2)o1	.	94*	150*	4187*	108*	.	68*	48*	48*
COc1ccc(NCc2nnc(SCc3ccc(Cl)cc3)n2-c2ccccc2)cc1	1499	2	5	1577	2	1841	.	.	.
CC(=O)N=c1sc2nc3ccccc3nc2n1N(C(C)=O)C(C)=O	1815	15	15	1906	26*	2476*	44*	31*	29*
O=C(Nc1cccc(Cl)c1)N(Cc1nc2ccccc2c(=O)[nH]1)Cc1cccs1	1418	-4	-6	1535	-6	1697	.	.	.
COc1cc(C(=O)N/N=c2/sc3ccccc3n2C)cc(OC)c1OC	1477	-3	0	1548	0	1686	.	.	.
O=C(Nc1ccc(Cl)c(S(=O)(=O)N2CCOCC2)c1)c1ccccc1-c1ccc(C(F)(F)F)cc1	1570	5	6	1555	-4	1895	.	.	.
CC(C)c1ccccc1NC(=O)COC(=O)c1cc(=O)[nH]c(=O)[nH]1	1812	5	5	1560	2	1808	.	.	.
CCCn1c(O)c(C=Nc2ccccc2)sc1=S	1466	-4	-2	1498	-3	1715	.	.	.
SMILES	SRC3 TRFRET art	PPARg SRC-1 ag	PPARg SRC-3 ag	SRC2 TRFRET art	PPARg SRC-2 ag	SRC1 TRFRET art	PPARg SRC2 conf	PPARg SRC1 ag	PPARg SRC3 ag
Cc1nc(NC2=NCN(CC3CCCO3)CN2)nc2ccccc12 (configuration not stated)	.	10	11	1649	16	.	.	.	.
CC(=O)c1sc(NC(=O)C2COc3ccccc3O2)nc1C (configuration not stated)	.	20*	28*	2016*	27*	.	24*	15	14
O=[N+]([O-])c1ccc(C2Nc3cccc4cccc(c34)N2)cc1	1578	21*	7	1698	17	1856	5	1	3
CC[n+]1c(/C=C/c2ccc(N(C)C)cc2)ccc2ccccc21	2785*	61*	47*	2167*	64*	3540*	53*	39*	30*
c1ccc2[nH]c(CSc3ncnc4c3oc3ccccc34)nc2c1	.	44*	72*	2940*	71*	.	44*	30*	29*
CCN(C(=O)COC(=O)c1cncc(Br)c1)C1CCS(=O)(=O)C1 (configuration not stated)	1443	-3	3	1330	-7	1765	.	.	.
C=CCSC1=Nc2cc(OC)c(OC)cc2C2=NC(=O)CN12	1730	21*	10	1797	15	1868	29*	18	18
O=C1c2ccccc2CC1Sc1nnc(-c2ccncc2)o1 (configuration not stated)	.	-9	-4	1537	1	.	.	.	.
N#Cc1c(Cl)nc(SCc2ccccc2)nc1-c1ccccc1	.	59*	70*	2883*	67*	.	80*	65*	54*
CCOC(=O)CSc1c(-c2cccs2)[nH]c2ccccc12	1749	13	14	1827	25*	1981	32*	23*	19
Oc1ccc(Br)cc1C=Nc1cccn2cc(-c3ccccc3)nc12	1820	19	11	1895	23*	1670	17	16	14
O=C(Nc1ccc(N2CCOCC2)cc1N1CCOCC1)c1ccc([N+](=O)[O-])cc1	.	3	27*	1418	14	.	3	0	2
COC(=O)c1ccc2nc(Nc3nc4ccc(F)cc4s3)sc2c1	1850	23*	4	1817	16	2480*	-4	-2	-3

Screening data: PubChem BioAssay, The Scripps Research Institute Molecular Screening Center
